Screens from PubChem.
NFkB transloc inh: blocks IL-1B driven NFkB nuclear translocation in HUVEC cells; inhibition, % at 2 µM; 0.43% of 94,000 active; HUVEC IL-1B NFkB p65 nuclear translocation imaging; AID 796;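 active = inhibition above about 30% together with a positive call from visual inspection of the well image, limit read from the data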;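 also: nuclear over cytoplasmic p65 intensity ratio measured by imaging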
E-sel TNF inh: blocks E-selectin expression induced by TNF alpha. inhibition, % at 2 µM. HUVEC TNFa-induced E-selectin immunofluorescence, high content. AID 1246. 0.71% of 120,000 active;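 active = inhibition above the batch mean plus 3 SD, and confirmed as a hit on visual image review, cut at about 43% in these data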
VCAM1 TNFa inh: reduces TNF alpha induced VCAM1 expression in HUVEC; inhibition, % at 2 µM; HUVEC TNFa-induced VCAM-1 immunofluorescence, high-content imaging; 0.48% of 95,000 active;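 active = inhibition above the batch mean plus 3 SD, with images confirmed as a hit by eye, cut at about 37% in these data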
NFkB transloc pot: enhances IL-1B driven NFkB nuclear translocation; HUVEC IL-1B NFkB p65 nuclear translocation imaging; activation, % at 2 µM; 0.3% of 94,000 active;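 active = activation above 40%, about the mean plus 3 SD, also judged a hit on visual image review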;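 also: percent activation is computed from the nuclear over cytoplasmic p65 intensity ratio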
TNFa cytotox: toxic to HUVEC cells under TNF alpha stimulation. HUVEC TNFalpha-stimulated, Hoechst cell count, imaging. cell count reduction, % at 2 µM. 0.17% of 93,000 active;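 active = cell count reduction exceeding the screen mean by over 5 SD, scaled to untreated wells per plate, cut at about 78% in these data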;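 also: cells counted after 24 h of TNF alpha exposure following the 1 h pretreatment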
IL1B cytotox: toxic to HUVEC cells under IL-1B stimulation; 0.41% of 94,000 active; HUVEC cell count loss, Hoechst imaging, IL-1B stimulated; cell count reduction, % at 2 µM; AID 845;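 active = cell count reduction more than 3 SD above the screen-wide mean, cut at about 70% in these data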
Hits are given with their value; . = inactive; / = no result given. The list is not random: actives were taken first. Their share in the collection is about 1.7%.

SMILES	NFkB transloc inh	E-sel TNF inh	VCAM1 TNFa inh	NFkB transloc pot	TNFa cytotox	IL1B cytotox
CC12CCC(C(=O)N(CSC(=S)N/N=C\c3ccccc3Cl)C1=O)C2(C)C (stereo unspecified)	100	.	.	.	.	95
COC(=O)C1C(=O)C2=C(CC1C)NC(=O)CC2c1ccccc1 (stereo unspecified)	.	.	.	.	.	.
COC(=O)c1cn(C(=O)c2ccco2)c2ccccc12	.	.	.	.	.	.
Nc1nc(N2CCCCC2)c(C=O)c(N2CCCCC2)n1	/	.	/	/	/	/
Cc1ccccc1-n1c(C)nnc1SCC(=O)N1CC(=O)Nc2ccccc21	/	.	/	/	/	/
O=C(c1ccc(F)cc1)N1CCCCC(Sc2nnc3ccccn23)C1=O (stereo unspecified)	30.1	.	.	.	.	.
Cc1oc(-c2ccc(Cl)cc2)cc1-c1nn2c(-c3ccoc3C)nnc2s1	.	.	54	.	/	.
CCN(CC)c1ccc(C2C(C(=O)OCCOC)=C(C)NC3=C2C(=O)CC(C)(C)C3)cc1 (stereo unspecified)	.	61	.	.	.	.
CC12CCC(C(=O)N(CSC(=S)N/N=C\c3ccccc3)C1=O)C2(C)C (stereo unspecified)	.	.	.	.	.	.
O=C(Nc1ccccc1)OCCNC(=O)c1ccccc1	.	.	.	40	.	.
CCOC(=O)c1cccc(Nc2nc(C)cc(C)n2)c1	.	.	.	.	.	83
CCOC(=O)C(C)(C)C(=O)C(C)(C)C(O)c1ccccn1 (stereo unspecified)	.	.	.	.	.	.
COc1cccc(COc2nc3c(c(=O)n(C)c(=O)n3C)n2C)c1	38	.	.	.	.	.
CCOc1ncccc1C(=O)OCC(=O)c1ccc(C)c(C)c1	/	.	/	/	/	/
O=C(NCc1ccco1)C1CC(=O)N(c2ccc(F)cc2)C1 (stereo unspecified)	.	.	85	.	.	.
CCOC(=O)C1=C(O)/C(=C/c2cc(OC)c(OC)c(OC)c2)N=C1C	.	.	.	.	.	.
CCCCCC(=O)NC(=S)Nc1ccc(Cl)cn1	/	.	/	/	/	/
O=C(NNS(=O)(=O)c1ccc([N+](=O)[O-])cc1)c1cnn(-c2ccccc2)c1-n1cccc1	.	.	.	.	.	.
Cc1nn2c(N3CCN(C4CCCC4)CC3)cc(C(C)(C)C)nc2c1-c1ccccc1	.	.	.	.	.	81.9
COc1ccc2nc(C)c3cc(C)oc3c2c1	.	.	.	.	.	87.1
COc1ccc(Br)cc1C(=O)O	/	97	/	/	/	/
CCSc1nc2ccccc2n1C(=O)/C=C/c1ccc(OC)c(OC)c1	/	100	/	/	/	/
O=C(CN1CCN(c2nc(-c3ccc(F)cc3)cs2)CC1)Nc1ccc2c(c1)OCO2	.	/	88	.	.	.
COC(=O)CSCC(=O)Nc1nnc(-c2ccccc2C)s1	/	.	/	/	/	/
O=C(COC(=O)c1ncc(Cl)c(Cl)c1Cl)c1ccc(Cl)s1	/	.	/	/	/	/
SMILES	NFkB transloc inh	E-sel TNF inh	VCAM1 TNFa inh	NFkB transloc pot	TNFa cytotox	IL1B cytotox
COC(=O)c1cn(C(=O)c2cccs2)c2ccccc12	.	.	.	.	.	94.8
CC(C)CC(=O)CN1C(=O)C2(OCCO2)c2ccccc21	.	.	.	.	.	77
COc1ccc(NC(=O)CN(C)CC(=O)Nc2ccccc2SC)cc1	/	70	/	/	/	/
COc1cccc(C(=O)N(Cc2ccccc2)Cc2cc3cc4c(cc3[nH]c2=O)OCCO4)c1	.	.	.	.	.	.
COc1ccc(CC(=O)Nc2cccc(-c3ccc4nnc(C)n4n3)c2)cc1OC	/	.	/	/	/	/
N#CC(C#N)=C1C=CC=CN1/C(=C\c1ccco1)C(=O)c1ccc(-c2ccccc2)cc1	/	93	/	/	/	/
COc1cc2c(=O)n(-c3ccc(C)cc3)c(=O)n(CC(=O)c3ccc4c(c3)OCO4)c2cc1OC	/	.	/	/	/	/
CCC(=O)N1c2ccc(S(=O)(=O)CCC(=O)N3CCn4c3nc3ccccc34)cc2CC1C (stereo unspecified)	.	.	83	.	84	.
CSc1ccc(/C=N/NC(=O)CN2CCN(Cc3ccc(C)cc3)CC2)cc1	/	88	/	/	/	/
Cc1ccc(-c2cc(NC(=O)CCl)n(-c3ccccc3)n2)cc1	.	86	.	.	.	.
Cn1c(N)c(C(=O)COC(=O)CCc2c[nH]c3ccccc23)c(=O)n(C)c1=O	.	.	.	55	.	.
COC(=O)C1C(=O)C2=C(CC1C)NC(=O)CC2c1cccc(C)c1 (stereo unspecified)	.	.	77	.	87	90
CC(C)(C)C(=O)c1cn(CC(=O)NCc2ccc3c(c2)OCO3)c2ccccc12	.	.	.	.	.	.
